For 16 compounds, composite z-score and composite Z-score results are on record in PubChem BioAssay.

Activity calls are given as the source filed them.

In one assay the target is Albumin (Bos taurus) (UniProt P02769). Put plainly: bovine serum albumin binders on microarray, profiling panel, artefact control for SMM control protein annotation, biochemical, small-molecule microarray, Alexa647 label, 635/667 nm fluorescence (AID 1118).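 Further: score merges 667 nm emission intensity and signal-to-noise per printed compound spot.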 Conditions: BSA-A647 binding, fluorescence 635 nm, higher = more signal.
Assay [1] can be described thus: small-molecule microarray binders of probe aXIP, primary screen, biochemical, NeuroSMM set, 635/667 nm fluorescence (AID 1119).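 Further: probe is the protein aXip251-270 applied at 1 µg/mL to compound-printed slides; binding of probe to printed compounds measured as 667 nm fluorescence plus signal to noise.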 The settings on record: higher = more signal, called active from +8 up or from −8 down.
The nature of assay [2]: small-molecule binders of probe aNOTCH3, primary screen, biochemical, small-molecule microarray, 635/667 nm fluorescence (AID 1120).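 Further: probe is a biotin-tagged antibody raised against NOTCH3 rather than NOTCH3 protein; score merges spot fluorescence near 667 nm with spot signal to noise.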 Conditions: higher = more signal.
The nature of assay [3]: small-molecule binders of probe aNOTCH2, primary screen, biochemical, small-molecule microarray, 635/667 nm fluorescence (AID 1121).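 Further: score merges feature fluorescence read at 667 nm with its signal to noise.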 Conditions: higher = more signal.
Assay [4] concerns the target Carbonic anhydrase 2 (Homo sapiens) (UniProt P00918). Put plainly: CAII small-molecule binders, profiling panel, biochemical, small-molecule microarray, Alexa647-labelled CAII (AID 1122). The settings on record: CAII-A647 binding fluorescence, higher = more signal.
Assay [5] can be described thus: COS7 lysate on small-molecule microarray, probe aHis, 635 nm (AID 1123).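 Further: z-score combines 667nm fluorescence intensity with signal-to-noise per printed compound spot.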 The settings on record: COS7 cell lysate, fluorescence, higher = more signal.
Assay [6] is described as follows: compound binding in COS7 lysate, probe aLAP1, primary screen, cell lysate, small-molecule microarray (AID 1124).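 Further: lysate comes from COS7 cells expressing LAP1 and is applied at 0.3 µg/mL; score merges spot fluorescence near 667 nm with signal-to-noise over triplicate slides.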 Conditions: probe aLAP1, fluorescence, higher = more signal.
Another assay relates to Sam68 (KHDRBS1). Put plainly: Sam68 small-molecule binders, primary screen, biochemical, small-molecule microarray, 635 nm fluorescence (AID 1125).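 Further: score merges 667 nm channel intensity with signal to noise over triplicate slides.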 The settings on record: small-molecule microarray binding, higher = more signal.
Assay [7] concerns Chordin-like protein 2 (CHRDL2). Put plainly: CHRDL2 small-molecule binders, primary screen, biochemical, small-molecule microarray, 635 nm fluorescence (AID 1126).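 Further: printed compound slides probed with Chrdl2 protein at 4 µg/mL for 1 h at 4 C; score merges 667 nm emission intensity with signal to noise over three replicate slides.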 Conditions: small-molecule microarray binding, fluorescence 635 nm; higher = more signal.
The target in assay [8] is Concanavalin-A (Canavalia ensiformis) (UniProt P02866). Put plainly: ConA small-molecule binders, primary screen, artefact control for SMM control protein annotation, biochemical, small-molecule microarray, Alexa647 label, 635 nm (AID 1127).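 Further: z combines 667 nm emission intensity with signal-to-noise across three replicate slides.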 Conditions: ConA-A647 binding fluorescence, higher = more signal.
Chain of Concanavalin-A (Canavalia ensiformis) (P02866 whole entry, looked up): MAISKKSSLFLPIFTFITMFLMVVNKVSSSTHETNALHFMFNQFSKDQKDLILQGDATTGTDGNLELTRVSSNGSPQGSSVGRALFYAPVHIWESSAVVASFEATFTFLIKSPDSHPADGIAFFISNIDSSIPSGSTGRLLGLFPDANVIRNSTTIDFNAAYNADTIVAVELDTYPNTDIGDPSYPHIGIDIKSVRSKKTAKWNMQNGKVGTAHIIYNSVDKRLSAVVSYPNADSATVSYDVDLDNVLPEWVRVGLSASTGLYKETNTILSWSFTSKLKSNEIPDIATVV

Chain of Albumin (Bos taurus) (P02769 whole entry, looked up): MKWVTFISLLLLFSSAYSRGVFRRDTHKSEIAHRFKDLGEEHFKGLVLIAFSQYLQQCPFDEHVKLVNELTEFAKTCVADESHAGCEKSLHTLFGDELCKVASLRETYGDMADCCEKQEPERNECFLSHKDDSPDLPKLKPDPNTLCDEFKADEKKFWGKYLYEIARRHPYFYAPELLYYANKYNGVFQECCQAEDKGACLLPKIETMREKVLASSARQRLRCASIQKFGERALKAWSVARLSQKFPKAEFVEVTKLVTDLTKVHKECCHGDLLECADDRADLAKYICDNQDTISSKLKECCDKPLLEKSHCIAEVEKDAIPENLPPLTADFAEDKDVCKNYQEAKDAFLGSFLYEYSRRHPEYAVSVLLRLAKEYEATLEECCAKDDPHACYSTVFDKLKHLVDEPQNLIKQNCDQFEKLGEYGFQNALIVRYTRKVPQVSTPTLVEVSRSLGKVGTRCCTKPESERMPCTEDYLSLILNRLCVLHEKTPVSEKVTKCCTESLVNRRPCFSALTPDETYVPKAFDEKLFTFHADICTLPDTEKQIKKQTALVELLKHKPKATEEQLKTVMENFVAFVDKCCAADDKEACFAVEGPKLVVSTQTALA

With `CC1CC/C=C\[C@H]2OC34C=CCN(c5ccc6ccccc6c5)C(=O)[C@H]3N(C(C)CO)C(=O)[C@@H]4C2C(=O)O1` (stereo not given in full), the composite z-score with Albumin (Bos taurus) is -0.333; in assay [2] it was -0.226; in [3] it was -0.181; in assay [4], 0.725; in assay [5] it was -0.976; in assay [6], 0.105. Besides, the composite z-score in the assay with Sam68 (KHDRBS1) is -0.849; in assay [7], -0.837; in [8], -0.654. Also, in [1], the composite Z-score is -0.105 (inactive).
As for `COCCCNC(=O)[C@@H]1c2ccccc2C(=O)N(Cc2ccc(OC(F)(F)F)cc2)[C@H]1c1ccc(CO)cc1`, the composite z-score with Albumin (Bos taurus) is 0.348; in assay [2], -0.0074; in assay [3] it was -0.174; in assay [4], 0.529; in assay [5], 1.22; in assay [6], 1.28. Further, the results for the composite z-score (in the assay with Sam68 (KHDRBS1); in assay [7]; in assay [8]) were 0.859, 0.286 and 0.874, respectively. In addition, in assay [1], the composite Z-score was -0.274 (inactive).
Take `CCOC(=O)C1=CC[C@@H](c2ccc(OC)cc2)N(S(=O)(=O)c2ccc(C)cc2)[C@H]1c1ccc(C)cc1`: the composite z-score was 0.446 in the assay with Albumin (Bos taurus); 0.0203 in assay [2]; -0.084 in assay [3]; 0.222 in assay [4]; 1.99 in [5]; 0.423 in assay [6]. Moreover, the composite z-score with Sam68 (KHDRBS1) was 1.34; in [7], -0.554; in assay [8], 0.669. Besides, the composite Z-score in assay [1] is 0.477 (inactive).
As to `CC(C)C(=C=CC[C@H](O)c1ccccc1OCCO)C[C@H](O)c1cc(Cl)cc(Cl)c1O`, the composite z-score in the assay with Albumin (Bos taurus) was 0.791; in assay [2], 0.141; in assay [3] it was -0.106; in [4], 0.664; in assay [5], 1.48; in assay [6], 0.114. For the same compound, the composite z-score in the assay with Sam68 (KHDRBS1) is 1.31; in [7], -0.114; in assay [8] it was 1.14. Moreover, in [1], the composite Z-score was -0.275 (inactive).
On to `CC1=C([C@H](O)CCc2ccccc2)[C@H](CO)n2c(=O)n(-c3ccccc3)c(=O)n2C1`, for which the composite z-score is -0.348 with Albumin (Bos taurus); -0.187 in assay [2]; -0.199 in assay [3]; -0.3 in assay [4]; -0.35 in assay [5]; -0.603 in [6]. Also, the composite z-score in the assay with Sam68 (KHDRBS1) was -0.308; in assay [7], 0.443; in assay [8] it was -0.0316. Moreover, the composite Z-score in [1] is 0.51 (inactive).
Regarding `COC(=O)c1cccc([C@H]2OC(=CC(=O)OC(C)C)C[C@@H](c3cccc(C(=O)OC)c3)O2)c1`, the composite z-score with Albumin (Bos taurus) is 0.937; in [2] it was 0.455; in assay [3], -0.118; in assay [4], 0.745; in assay [5], 1.78; in assay [6] it was 0.93. Further, the composite z-score in the assay on Sam68 (KHDRBS1) is 1.29; in assay [7], -0.338; in assay [8], 1.2. Besides, the composite Z-score in assay [1] is 0.587 (inactive).
With `O=C(O)[C@H](Cc1ccccc1)n1cc(C2(O)CCCCC2)nn1`, the composite z-score in the assay with Albumin (Bos taurus) is 0.568; in assay [2] it was 0.0191; in [3], -0.147; in assay [4] it was 0.54; in assay [5] it was 1.46; in assay [6], 0.0496. Further, the composite z-score was 1.01 in the assay on Sam68 (KHDRBS1), -0.0151 in assay [7] and 0.463 in assay [8]. Further, the composite Z-score in assay [1] is 0.217 (inactive).
As to `CC(C)(C)N1CC=CC23O[C@@H]4/C=C\CCCOC(=O)C4[C@H]2C(=O)N(CCCCCO)[C@@H]3C1=O` (stereo not given in full), the composite z-score with Albumin (Bos taurus) was -1.58; in [2], -0.349; in [3], -0.126; in assay [4], 0.941; in assay [5], -0.584; in [6], 0.566. The composite z-score was -0.484 in the assay on Sam68 (KHDRBS1), -1.46 in assay [7] and -1.46 in assay [8]. In addition, in [1], the composite Z-score was 0.794 (inactive).
For `[N-]=[N+]=Nc1ccccc1[C@@H]1OC(c2ccc(OCCCO)cc2)=N[C@]1(Cc1ccccc1)C(=O)NCCN1CCOCC1`, the composite z-score with Albumin (Bos taurus) was 0.981; in assay [2], 0.156; in assay [3], -0.0482; in [4], 0.607; in [5], 2.86; in assay [6], 0.946. Moreover, the figures for the composite z-score (in the assay with Sam68 (KHDRBS1); in assay [7]; in assay [8]) were 0.96, -0.377 and 0.355, respectively. In addition, the composite Z-score in assay [1] is 0.0561 (inactive).
For the compound `COCCCNC(=O)[C@@]1(CCC(=O)OC(C)(C)C)COC(c2ccc(OCCCO)cc2)=N1`, the composite z-score with Albumin (Bos taurus) was 0.483; in assay [2] it was 0.133; in [3] it was -0.0485; in assay [4], 0.619; in [5] it was 3; in [6], 0.504. The composite z-score with Sam68 (KHDRBS1) is 1.28; in assay [7], -0.42; in [8], 0.286. Besides, the composite Z-score in assay [1] is 0.507 (inactive).
Turning to `C=C(CCCC)/C(=C/C[C@H](OC(=O)c1ccncc1)c1ccccc1OCCO)c1cc(C(=O)OC)ccc1OC`, the composite z-score with Albumin (Bos taurus) is -0.172; in assay [2], -0.0362; in [3], -0.145; in assay [4], 0.63; in assay [5], 1.2; in assay [6] it was 0.127. Further, the results for the composite z-score (in the assay with Sam68 (KHDRBS1); in [7]; in assay [8]) were 1.05, 0.647 and 0.749, respectively. In [1], the composite Z-score was -0.0743 (inactive).
Turning to `O=C(NCC(O)CO)[C@@]1(CCS(=O)(=O)c2ccccc2)N=C(c2ccc(OCCCO)cc2)O[C@H]1c1ccccc1` (stereo not given in full), the composite z-score in the assay with Albumin (Bos taurus) worked out at 0.905; in assay [2] it was 0.177; in assay [3] it was 0.137; in [4] it was 0.555; in assay [5], 3.17; in [6] it was 1.11. For the same compound, the composite z-score in the assay on Sam68 (KHDRBS1) was 1.22; in assay [7], 0.106; in [8], 0.0968. Moreover, the composite Z-score in assay [1] was 1.06 (inactive).
For `C=CCOC(=O)[C@@H]1[C@H]2C(=O)O[C@H](c3ccccc3)[C@H](c3ccccc3)N2[C@H](c2ccc(OCCOC(=O)[C@H]3C[C@H]4C(=O)N5CCC[C@H]5C(=O)N4[C@H]3c3cccc(OCCO)c3)cc2)[C@@]12C(=O)Nc1ccc(I)cc12`, the composite z-score with Albumin (Bos taurus) was -0.638; in [2], -0.0328; in assay [3], -0.0228; in [4] it was 0.219; in assay [5], 0.942; in assay [6], 0.448. The composite z-score in the assay with Sam68 (KHDRBS1) turned out to be 1.3; in [7] it was 1.02; in [8], 1.17. The composite Z-score in assay [1] was 1.17 (inactive).
`COC(=O)C[C@H]1O[C@@]2(C[C@@H]1[Si](C)(C)C)C(=O)N(C)c1ccccc12`: the composite z-score in the assay with Albumin (Bos taurus) was 0.18; in assay [2], 0.0306; in assay [3] it was -0.111; in assay [4] it was 0.288; in [5] it was 0.689; in assay [6], 0.186. For the same compound, the values for the composite z-score (with Sam68 (KHDRBS1); in [7]; in assay [8]) were 0.86, 0.268 and 0.332, respectively. The composite Z-score in assay [1] was -0.701 (inactive).
For the compound `O=C1C=C(c2ccccc2)C(=O)C2=C1CC([C@H]1Oc3ccccc3S(=O)(=O)N3CCC[C@@H]13)=CC2`, the composite z-score is 0.0895 with Albumin (Bos taurus); -0.0918 in assay [2]; -0.0485 in assay [3]; -0.248 in assay [4]; -0.227 in assay [5]; -0.247 in assay [6]. The results for the composite z-score (in the assay with Sam68 (KHDRBS1); in assay [7]; in [8]) were 0.13, 0.121 and 0.0457, respectively. In addition, in [1], the composite Z-score was 0.506 (inactive).
In the case of `COC(=O)[C@@]1(Cc2ccc(OC)cc2)[C@H]2c3cc(C(=O)N4CCCC4)n(Cc4c(CO)[nH]cc(C)c4=O)c3C[C@H]2CN1C(=O)c1ccccc1`, the composite z-score in the assay with Albumin (Bos taurus) came out at 1.01; in assay [2] it was 0.0296; in assay [3] it was 0.257; in assay [4] it was 0.751; in assay [5] it was 3.24; in assay [6], 1.32. In addition, the values for the composite z-score (in the assay with Sam68 (KHDRBS1); in assay [7]; in [8]) were 0.332, -0.184 and 0.393, respectively. Further, in [1], the composite Z-score is -0.438 (inactive).
